Results as given in PubChem BioAssay AID1159580 (chemical genetic matrix, 2015).
Values joined by “and” are separate entries in the source; they are usually repeats but may differ in a detail not shown here. Equal values may be shown once. Out of some 5,500 compounds screened, about 2,000 (36%) were called active. Roughly 18% stayed inconclusive and do not appear here. Rule as the data show it: active = normalized growth mostly below about 0.91 (no sharp cut-off); inconclusive = no clear call, values can overlap the other calls; inactive = mostly above about 0.92. Some of the results follow.

Assay: chemical genetic growth profiling, strain panel (AID 1159580);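 also: tested at 20 µM; growth read once vehicle control cultures reached saturation at 30 °C; 1 = growth at the plate median or of vehicle wells; lower values mean less growth of the strain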
Settings: S. cerevisiae deletion strains, growth OD

Measured: normalized growth

COc1cc([C@@H]2c3cc4c(cc3[C@H](O)[C@H]3COC(=O)[C@@H]23)OCO4)cc(OC)c1OC
inactive: locus YAL021C, strain ccr4, hits give low values 1 | locus YAL026C, strain drs2, hits give low values 1.03 | locus YAL030W, strain snc1, hits give low values 1.02 | locus YBL061C, strain skt5, hits give low values 1 | locus YBR009C, strain hhf1, hits give low values 1 | locus YBR021W, strain FUR4, hits give low values 1.04 | locus YBR023C, strain chs3, hits give low values 1.02 | locus YBR171W, strain sec66, hits give low values 1.02 | locus YBR229C, strain ROT2, hits give low values 1 | locus YBR231C, strain swc5, hits give low values 1.02 | locus YBR279W, strain paf1, hits give low values 1.02 | locus YCL011C, strain gbp2, hits give low values 1.02 | locus YCL016C, strain dcc1, hits give low values 1.01 | locus YCL029C, strain bik1, hits give low values 0.983 | locus YCL069W, strain vba3, hits give low values 1.02 | locus YCR088W, strain abp1, hits give low values 1.02 | locus YDL005C, strain med2, hits give low values 1.02 | locus YDL035C, strain GPR1, hits give low values 0.991 | locus YDL040C, strain nat1, hits give low values 1.02 | locus YDL074C, strain BRE1, hits give low values 0.949 | locus YDL101C, strain DUN1, hits give low values 1.01 | locus YDL134C, strain PPH21, hits give low values 1.03 | locus YDL185W, strain tfp1, hits give low values 0.945 | locus YDL192W, strain arf1, hits give low values 1.01 | locus YDR001C, strain nth1, hits give low values 1.02 | locus YDR069C, strain doa4, hits give low values 1.03 | locus YDR101C, strain arx1, hits give low values 0.98 | locus YDR137W, strain rgp1, hits give low values 1.05 | locus YDR159W, strain sac3, hits give low values 1.03 | locus YDR162C, strain NBP2, hits give low values 1.01 | locus YDR195W, strain ref2 1.04 | locus YDR297W, strain sur2, hits give low values 1.03 | locus YDR318W, strain mcm21, hits give low values 0.999 | locus YDR334W, strain swr1, hits give low values 1.02 | locus YDR335W, strain msn5, hits give low values 1.02 | locus YDR388W, hits give low values 0.988 | locus YDR392W, strain spt3, hits give low values 0.989 | locus YDR502C, strain sam2, hits give low values 0.989 | locus YEL003W, strain gim4, hits give low values 1.02 | locus YEL037C, strain rad23, hits give low values 1.01 | locus YEL061C, strain CIN8 (second series), hits give low values 1.02 | locus YEL061C, strain CIN8, hits give low values 1.01 | locus YER015W, strain faa2, hits give low values 1.02 | locus YER016W, strain bim1, hits give low values 1.02 | locus YER110C, hits give low values 0.98 | locus YER111C, strain swi4, hits give low values 1.01 | locus YER155C, strain BEM2 (second series), hits give low values 1.02 | locus YER155C, strain BEM2, hits give low values 0.986 | locus YER167W, strain BCK2, hits give low values 1 | locus YFR010W, strain ubp6, hits give low values 1.02 | locus YGL078C, strain dbp3, hits give low values 0.972 | locus YGL086W, strain mad1, hits give low values 0.983 | locus YGL167C, strain pmr1, hits give low values 1.02 | locus YGL173C, strain kem1, hits give low values 1.02 | locus YGL227W, strain vid30, hits give low values 1.03 | locus YGL240W, strain doc1, hits give low values 1.03 | locus YGL248W, strain PDE1, hits give low values 1.03 | locus YGL253W, strain hxk2, hits give low values 1.02 | locus YGR135W, strain pre9, hits give low values 1.02 | locus YGR229C, strain SMI1, hits give low values 1.02 | locus YGR252W, strain gcn5, hits give low values 1.17 | locus YHR013C, strain ard1, hits give low values 1.03 | locus YHR027C, strain rpn1, hits give low values 1.02 | locus YHR030C, strain SLT2, hits give low values 0.987 and 0.98 | locus YHR079C, strain IRE1 (second series), hits give low values 0.983 | locus YHR079C, strain IRE1, hits give low values 0.983 | locus YHR094C, strain hxt1, hits give low values 0.999 | locus YHR129C, strain ARP1, hits give low values 1.01 | locus YHR142W, strain chs7, hits give low values 1.03 | locus YHR200W, strain rpn10, hits give low values 0.976 | locus YIL066C, strain RNR3, hits give low values 1.01 | locus YIL073C, strain SPO22, hits give low values 0.961 | locus YIL125W, strain kgd1, hits give low values 0.994 | locus YIR030C, strain dcg1, hits give low values 0.995 | locus YJL092W, strain hpr5, hits give low values 1.02 | locus YJL095W, strain BCK1 (second series), hits give low values 1.02 | locus YJL095W, strain BCK1, hits give low values 1.05 and 0.988 | locus YJL115W, strain asf1, hits give low values 1.04 | locus YJL129C, strain trk1, hits give low values 1.04 | locus YJL134W, strain LCB3, hits give low values 0.986 | locus YJL154C, strain vps35, hits give low values 1.01 | locus YJL164C, strain tpk1, hits give low values 1 | locus YJL166W, strain qcr8, hits give low values 1.03 | locus YJL168C, strain set2, hits give low values 0.989 | locus YJL187C, strain SWE1 (second series), hits give low values 1.01 | locus YJR043C, strain POL32, hits give low values 1.01 | locus YJR066W, strain TOR1, hits give low values 0.917
